From PubChem BioAssay AID1159580 (chemical genetic matrix, 2015)
Several values for one entry are separate records, joined by “and”; a condition that tells them apart may be missing. Identical values can stand only once. Out of some 5,500 compounds screened, about 2,000 (36%) were called active. Not shown: some 18% with an inconclusive outcome. Cut-off read from the data, not from the text of the source: active = normalized growth mostly below about 0.91 (no sharp cut-off); inconclusive = no clear call, values can overlap the other calls; inactive = mostly above about 0.92. The list shows a part of the results.

Test: chemical genetic growth profiling, strain panel (AID 1159580);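 note: tested at 20 µM; growth read once vehicle control cultures reached saturation at 30 °C; 1 = growth at the plate median or of vehicle wells; lower values mean less growth of the strain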
Details: S. cerevisiae deletion strains, growth OD

Measured: normalized growth

CC(=O)NS(=O)(=O)c1ccc(N)cc1
inactive: locus YAL021C, strain ccr4, active compounds read low 1 | locus YAL026C, strain drs2, active compounds read low 1.01 | locus YAL030W, strain snc1, active compounds read low 1.01 | locus YBL061C, strain skt5, active compounds read low 0.999 | locus YBR009C, strain hhf1, active compounds read low 1.01 | locus YBR021W, strain FUR4, active compounds read low 0.987 | locus YBR023C, strain chs3, active compounds read low 1.01 | locus YBR171W, strain sec66, active compounds read low 1.02 | locus YBR229C, strain ROT2, active compounds read low 0.986 | locus YBR231C, strain swc5, active compounds read low 1.03 | locus YBR279W, strain paf1, active compounds read low 1.01 | locus YCL011C, strain gbp2, active compounds read low 1.02 | locus YCL016C, strain dcc1, active compounds read low 1.01 | locus YCL029C, strain bik1, active compounds read low 0.973 | locus YCL061C, strain MRC1, active compounds read low 1.02 | locus YCL069W, strain vba3, active compounds read low 1 | locus YCR088W, strain abp1, active compounds read low 1.01 | locus YDL005C, strain med2, active compounds read low 1.01 | locus YDL035C, strain GPR1, active compounds read low 1 | locus YDL040C, strain nat1, active compounds read low 0.995 | locus YDL074C, strain BRE1, active compounds read low 1.02 | locus YDL101C, strain DUN1, active compounds read low 0.987 | locus YDL134C, strain PPH21, active compounds read low 0.99 | locus YDL185W, strain tfp1, active compounds read low 0.98 | locus YDL192W, strain arf1, active compounds read low 0.971 | locus YDR001C, strain nth1, active compounds read low 1.01 | locus YDR069C, strain doa4, active compounds read low 1.03 | locus YDR101C, strain arx1, active compounds read low 0.971 | locus YDR137W, strain rgp1, active compounds read low 0.997 | locus YDR150W, strain NUM1, active compounds read low 0.994 | locus YDR159W, strain sac3, active compounds read low 1.03 | locus YDR162C, strain NBP2, active compounds read low 0.999 | locus YDR195W, strain ref2 0.998 | locus YDR297W, strain sur2, active compounds read low 1 | locus YDR318W, strain mcm21, active compounds read low 0.987 | locus YDR334W, strain swr1, active compounds read low 0.999 | locus YDR335W, strain msn5, active compounds read low 0.993 | locus YDR388W, active compounds read low 0.977 | locus YDR392W, strain spt3, active compounds read low 1.01 | locus YDR502C, strain sam2, active compounds read low 0.99 | locus YEL003W, strain gim4, active compounds read low 1.01 | locus YEL037C, strain rad23, active compounds read low 1.01 | locus YEL061C, strain CIN8 (second series), active compounds read low 1.02 | locus YEL061C, strain CIN8, active compounds read low 0.993 | locus YER015W, strain faa2, active compounds read low 1.01 | locus YER016W, strain bim1, active compounds read low 1.02 | locus YER110C, active compounds read low 0.975 | locus YER111C, strain swi4, active compounds read low 1 | locus YER155C, strain BEM2 (second series), active compounds read low 1.05 | locus YER155C, strain BEM2, active compounds read low 0.986 | locus YER167W, strain BCK2, active compounds read low 0.989 | locus YFR010W, strain ubp6, active compounds read low 1.02 | locus YGL078C, strain dbp3, active compounds read low 0.974 | locus YGL086W, strain mad1, active compounds read low 1 | locus YGL167C, strain pmr1, active compounds read low 0.999 | locus YGL173C, strain kem1, active compounds read low 1.01 | locus YGL227W, strain vid30, active compounds read low 1.01 | locus YGL240W, strain doc1, active compounds read low 0.999 | locus YGL248W, strain PDE1, active compounds read low 0.994 | locus YGL253W, strain hxk2, active compounds read low 1.02 | locus YGR078C, strain PAC10, active compounds read low 0.998 | locus YGR135W, strain pre9, active compounds read low 0.976 | locus YGR252W, strain gcn5, active compounds read low 1.05 | locus YHR013C, strain ard1, active compounds read low 1.01 | locus YHR027C, strain rpn1, active compounds read low 1.02 | locus YHR030C, strain SLT2, active compounds read low 0.992 and 0.987 | locus YHR079C, strain IRE1 (second series), active compounds read low 0.978 | locus YHR079C, strain IRE1, active compounds read low 0.982 | locus YHR094C, strain hxt1, active compounds read low 0.993 | locus YHR129C, strain ARP1, active compounds read low 0.997 | locus YHR142W, strain chs7, active compounds read low 1.01 | locus YHR200W, strain rpn10, active compounds read low 0.984 | locus YIL066C, strain RNR3, active compounds read low 0.993 | locus YIL073C, strain SPO22, active compounds read low 0.934 | locus YIL125W, strain kgd1, active compounds read low 0.986 | locus YIR030C, strain dcg1, active compounds read low 0.981 | locus YJL092W, strain hpr5, active compounds read low 1.02 | locus YJL095W, strain BCK1 (second series), active compounds read low 1.01 | locus YJL095W, strain BCK1, active compounds read low 1 and 0.978 | locus YJL115W, strain asf1, active compounds read low 1.04 | locus YJL129C, strain trk1, active compounds read low 1.01 | locus YJL134W, strain LCB3, active compounds read low 0.992 | locus YJL154C, strain vps35, active compounds read low 1.01 | locus YJL164C, strain tpk1, active compounds read low 1 | locus YJL166W, strain qcr8, active compounds read low 1 | locus YJL168C, strain set2, active compounds read low 0.986 | locus YJL187C, strain SWE1 (second series), active compounds read low 0.983 | locus YJL187C, strain SWE1, active compounds read low 1.01 | locus YJR043C, strain POL32, active compounds read low 0.997
